Compounds with a hit are over-represented: about 5.7% of the library has one in this group of screens.
Nrf2 block: blocks Nrf2 signaling; A549 ARE-Fluc reporter, luciferase luminescence, 18-24 h; Potency, µM (highest dose often 46 µM), for the others: at the highest dose activity change, negative = inhibition, usual class: inhibitors; 360,000 tested, 2.1% active; AID 504444; further: potency means the concentration at half of the fitted maximal effect; nearly all actives have a fitted effect of over 60% in size
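Nrf2 activity is the BugLite luminescence, read 15 min after reagent at room temperature, following CellTiter-Fluor cytotoxicity readout (30 min, 37C). Compound titrations were applied for 18-24 h to 5000 A549 ARE_Fluc cells/well in 5% FBS OPTI-MEM.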
Giardia killer: Giardia lamblia killing; Giardia lamblia trophozoite viability; AID 540267; activity change, % at 7.66 µM, hits read low; 340,000 tested, 0.15% active; in the data active means activity change below about -80%; inconclusive means between about -30% and that limit;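 further: parasites exposed to compound for two days anaerobically before the ATP read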
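Luminescence from cellular ATP indicates surviving trophozoites (100 cells/well) following 48 hrs anaerobic compound treatment at 37 deg C; signal develops 15-30 min at room temperature.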
A549 tox-1: kills or reduces viability of A549 cells in Nrf2 counter-screen | AID 504648 | Potency, µM (highest dose often 46 µM), without a hit: top-dose activity change, negative = cytotoxicity, hits mostly inhibitors | 390,000 tested, 0.16% active | A549 ARE-Fluc cells, CellTiter-Fluor viability, 18-24 h; further: potency means the concentration at half of the fitted maximal effect
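Cytotoxicity counterscreen: CellTiter-Fluor fluorescence was measured in A549 ARE_Fluc cells after 18-24 h of compound exposure in a concentration series. The subsequent BugLite luminescent read reports ARE-luciferase activity.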
KB-3-1 tox: KB-3-1 parental cell cytotoxicity; KB-3-1 viability, CellTiter-Glo ATP luminescence, 72 h; Potency, µM (series often up to 46.1 µM), hits mostly cytotoxic; 400,000 tested, 1.4% active; AID 1347075; further: potency means the concentration at half of the fitted maximal effect; nearly all actives have a fitted effect of over 60% in size
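KB-3-1 cells, DMEM (no phenol red) + 10% FBS; compound by pin transfer, 72 h, 37 °C. Readout: CellTiter-Glo luminescence after 10 min. Data normalized, curve-fitted.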
KB-V1 cytotox: KB-V1 MDR subline cytotoxicity. AID 1347076. KB-V1 MDR cells viability, CellTiter-Glo, 72 h. Potency, µM (top dose mostly 46.1 µM), most hits filed as cytotoxic. 400,000 tested, 3.4% active; further: potency means the concentration at half of the fitted maximal effect; nearly all actives have a fitted effect of over 60% in size
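Cells of the MDR subline KB-V1 are plated, dosed with compound at multiple concentrations, and incubated 72 h at 37 degrees C; CellTiter-Glo is then added and luminescence read after 10 min.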
PI4K2A inh: blocks human PI4K2A kinase activity | Q9BTU6 | purified PI4K2A, ADP-Glo luminescence, 1 h; active compounds read low | activity change, negative = inhibition, % at 76.9 µM | 420,000 tested, 0.13% active; in the data active means activity change below about -50%; inconclusive means mostly about -30% to -49%;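 further: -100% = wells without enzyme as full effect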
Target sequence (Q9BTU6 whole entry, looked up): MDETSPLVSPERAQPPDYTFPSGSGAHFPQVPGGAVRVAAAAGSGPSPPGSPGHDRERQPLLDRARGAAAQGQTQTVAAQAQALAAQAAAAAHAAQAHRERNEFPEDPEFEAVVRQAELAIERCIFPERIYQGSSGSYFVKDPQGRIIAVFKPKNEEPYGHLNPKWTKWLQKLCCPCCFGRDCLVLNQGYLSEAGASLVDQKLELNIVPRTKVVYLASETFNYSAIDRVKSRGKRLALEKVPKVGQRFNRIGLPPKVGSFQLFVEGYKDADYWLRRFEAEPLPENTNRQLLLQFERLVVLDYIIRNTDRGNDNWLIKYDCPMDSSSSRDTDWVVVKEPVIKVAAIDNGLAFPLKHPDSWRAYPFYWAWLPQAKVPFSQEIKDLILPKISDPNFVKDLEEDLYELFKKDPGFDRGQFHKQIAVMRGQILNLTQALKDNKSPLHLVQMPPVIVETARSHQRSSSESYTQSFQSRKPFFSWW
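PI4K2A activity was measured by ADP-Glo luminescence: enzyme (4 ug/mL stock) and phosphatidylinositol (1.2 mM stock) in Tris pH 7.5/MgCl2/EGTA/Triton X-100 buffer were reacted with ATP (300 microM stock) for one hour at ambient temperature.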
FLuc enzyme inh: firefly luciferase inhibition, Nrf2 hit validation | shares compounds with Nrf2 block | purified firefly luciferase, luminescence inhibition | Potency, µM (series often up to 57.5 µM), for inactives: at the top dose activity change, negative = inhibition, actives largely listed as inhibitors | 1,400 tested, 4% active; further: potency means the concentration at half of the fitted maximal effect; nearly all actives have a fitted effect of over 65% in size
A549 tox-2: toxic to A549 ARE-Fluc cells in Nrf2 counterscreen; shares compounds with Nrf2 block; A549 ARE-Fluc cells, cytotoxicity counterscreen; Potency, µM (doses to about 46.1 µM), inactives show at the top dose activity change, negative = cytotoxicity, actives largely listed as inhibitors; 1,400 tested, 2% active; AID 720523;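 further: potency means the concentration at half of the fitted maximal effect; cells exposed to compounds for 18 to 24 hours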
Nrf2 ARE inh: confirmation of Nrf2 inhibitors in A549 ARE reporter cells | shares compounds with Nrf2 block | A549 ARE-firefly luciferase reporter, luminescence | Potency, µM (titrated, usually from 46.1 µM), without a hit: at the top dose activity change, negative = inhibition, hits mostly inhibitors | 1,400 tested, 74% active | AID 720524; further: potency means the concentration at half of the fitted maximal effect; nearly all actives have a fitted effect of over 65% in size
Numbers without * were called inactive; i = inactive; ? = inconclusive; / = not tested or not shown; ! = a repeat was not active. Unless noted, the call rests on the fitted dose curve; in most records, active means well fitted curve in the direction sought with a large enough effect; inconclusive means small, poorly fitted or top-dose-only effect, or another doubt; inactive means no such curve, though single readings can be large; an effect the other way counts as inactive or inconclusive. Unless noted, on the % scale 0 is the no-effect control and ±100 the full control effect.

SMILES	Nrf2 block	Giardia killer	A549 tox-1	KB-3-1 tox	KB-V1 cytotox	PI4K2A inh	FLuc enzyme inh	A549 tox-2	Nrf2 ARE inh
Cc1nc(C)c(C(=O)NNS(=O)(=O)c2ccc3ccccc3c2)s1	9.2µM*	4	-14%	i	?	0	4%	1%	?
Cc1c(C(=O)N2CCN(Cc3ccc4c(c3)OCO4)CC2)sc2ncnc(N3CCN(c4ccccc4)CC3)c12	1.2µM*	-6	1%	i	i	-4	-3%	-22%	7.3µM*
COc1ccc(CC(=O)Nc2cccc(S(=O)(=O)N3CCCCCC3)c2)cc1OC	1.8µM*	10	?	2.9µM*	1.8µM*	0	-3%	-22%	4.1µM*
CCOc1cc(S(=O)(=O)NCc2ccncc2)ccc1Cl	1µM*	-12	-11%	?	i	1	-1%	-1%	1.3µM*
Cc1cc(CN(C)C(=O)c2cc(COc3ccc4ncccc4c3)on2)on1	4.6µM*	0	-17%	?	i	-3	-25%	-3%	5.2µM*
COC(=O)[C@]12CCCCC=C1N(Cc1cccc3ccccc13)C(=O)[C@H](CC(=O)NCc1ccccc1)C2	/	/	/	?	?	3	/	/	/
CCCOC(=O)c1ccc(Oc2cn[nH]c2-c2ccc(O)cc2O)cc1	?	-2	-11%	?	i	3	/	/	/
Cc1cccc(NC(=O)c2nc[nH]c2C(=O)N[C@@H](Cc2ccccc2)C(=O)OC(C)(C)C)c1	?	4	-23%	?	?	-1	/	/	/
O=C(CSc1ccccn1)Nc1ccc(NC(=O)CSc2ccccn2)cc1	?	-13	7%	i	i	-6	/	/	/
CCC(=O)NC(c1ccc(OC)c(OC)c1)c1cc(Cl)c2cccnc2c1O (centres undefined)	5.8µM*	9	?	3.3µM*!	?	-21	1%	-20%	6.5µM*
CC(C)c1nc(SCC(=O)Nc2nccs2)c2ccccc2n1	-4%	-17	0%	i	i	6	/	/	/
CC(Oc1ccc(F)cc1)C(=O)Nc1ccc(S(=O)(=O)NC2=NCCCCC2)cc1 (centres undefined)	?	13	1%	i	i	-10	/	/	/
CC(=O)O[C@]1(C(C)=O)CCC2C3C=C(C)C4=CC(=O)CC[C@]4(C)C3CC[C@@]21C (some centres undefined)	0.26µM*	26	-7%	i	i	-4	-11%	-8%	1.2µM*
COc1ccc(NC(=O)N(C)[C@H]2C[C@H]3c4[nH]c5ccc(-c6ccc(OC)cc6)cc5c4CCN3C(=O)[C@H]2[C@H](C)O)cc1	/	/	/	?	i	-6	/	/	/
O=C(Nc1ccncc1)c1cccc(S(=O)(=O)N2CCc3ccccc32)c1	8.2µM*	1	-20%	?	?	-4	0%	-12%	7.3µM*
COc1ccc(NC(=O)c2ccc(Cn3cc(Cl)cn3)cc2)cc1	-5%	-5	4%	i	i	-1	/	/	/
NC(=O)c1ccc(NC(=O)C2CCN(S(=O)(=O)Cc3ccccc3)CC2)cc1	12%	/	6%	i	i	-2	/	/	/
Cc1cc2[nH]c3c(c[n+](C)c4ccccc34)c2cc1C	5.8µM*	-84*	?	?	i	2	1%	7%	7.3µM*
O=C(Nc1nc(Nc2cc(F)cc(F)c2)nc(NC2CCCC2)n1)OCc1ccccc1	10%	/	1%	/	/	/	/	/	/
CN(Cc1cnc2nc(N)nc(N)c2n1)c1ccc(C(=O)NC(CCC(=O)O)C(=O)O)cc1 (centres undefined)	0.29µM*	-6	-9%	0.0052µM*	?	0	-17%	-9%	1.5µM*
C/C(=N\NC(=O)c1ccc(Cl)c(Cl)c1)c1ccccn1	2.3µM*	1	?	?	i	6	?	-23%	/
O=[N+]([O-])c1ccc(/C=N/NC(=S)Nc2ccc(Cl)cc2Cl)s1	-6%	?	-1%	?	?	-7	/	/	/
COc1cccc(C(=O)Nc2nc(-c3nnn(-c4ccccc4C(F)(F)F)c3C)ns2)c1	-10%	/	-21%	?	i	-3	/	/	/
CCN=c1scc(-c2ccc3c(c2)NC(=O)CO3)n1N=C1CCCC1	16µM*	13	-16%	?	?	11	-10%	-12%	7.3µM*
CCOC(=O)c1c(Nc2ccc(O)cc2)nnc(-c2ccccc2)c1-c1ccccc1	0%	/	-3%	i	i	1	/	/	/
SMILES	Nrf2 block	Giardia killer	A549 tox-1	KB-3-1 tox	KB-V1 cytotox	PI4K2A inh	FLuc enzyme inh	A549 tox-2	Nrf2 ARE inh
O=C(NC1CCCCCCC1)c1cc(COc2ccc3ncccc3c2)on1	3.3µM*	-17	?	2.6µM*	1.8µM*	0	-16%	2%	2.9µM*
COCC(C)n1c(-c2ccc3c(c2)NC(=O)CO3)csc1=Nc1ccc(OC(F)F)cc1 (centres undefined)	10µM*	5	?	9.2µM*!	?	16	0%	-26%	9.2µM*
COC(=O)c1c(C)oc2ccc(N(C(=O)c3ccncc3)S(=O)(=O)c3ccc(OC)cc3)cc12	0.82µM*	/	?	/	/	2	-3%	-7%	15µM*
Cc1ccc(NC(=O)CN2CCc3cc4c(cc3C2)OCCCO4)cc1	-5%	22	5%	i	i	-14	/	/	/
COc1ccccc1N=c1oc2cc(O)ccc2cc1C(=O)NCC1CCCO1 (centres undefined)	?	-1	/	i	i	-11	-16%	0%	13µM*
COc1ccc(C(=O)N/N=C(\C)c2ccccn2)cc1OC	5.2µM*	25	?	?	2.3µM*	-2	-16%	-47%	/
CN(C)CCNC(=O)c1cc2c(s1)-c1ccc(Cl)cc1SC2	5.8µM*	-16	4%	?	i	-6	-1%	?	0.013µM*
Cc1ccc(S(=O)(=O)N2CCN(C(=O)C3CCN(c4ncnc5sc(C)c(C)c45)CC3)CC2)c(C)c1	8.2µM*	18	-10%	i	i	2	3%	-14%	12µM*
CCOC(=O)N1CCC(Nc2ncnc3c2cnn3-c2ccc(C)cc2C)CC1	8.2µM*	15	-16%	i	i	-1	1%	-2%	13µM*
Cc1cc(C(=O)OCC(N)=O)c(C)n1-c1ccccc1	20%	2	4%	?	i	4	/	/	/
CCCCCCCn1c2c(c(=N)c3ccccc31)CCC2	2.3µM*	6	?	?	?	5	3%	?	1.5µM*
